HCV inhibitor – inhibitors of hepatitis C virus infection; AID 651820; 340,000 compounds, 3.4% hits; Potency, µM (top dose mostly 41.8 µM), without a hit: top-dose activity change, negative = inhibition, usual class: inhibitors; Huh7.5.1 HCVcc-Cre infection, luciferase reporter, 44 h; active = well fitted inhibition curve with a large enough effect; inconclusive = small, poorly fitted or top-dose-only effect, or another doubt; inactive = no such curve, though single readings can be large or run the other way; also: potency is read from the fitted curve at half-maximal effect; % is scaled to controls: 0 for no effect and ±100 for the full control effect
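After 44 h co-culture of compound, cells and HCVcc-Cre (~0.5 moi), substrate is added for 15 min at room temperature and luciferase measured over 15 sec. Cells were seeded at 1,000/well and pre-cultured 4 h.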
FMDV inh – foot and mouth disease virus antiviral activity. AID 1159524. FMDV antiviral cell-based qHTS. Potency, µM (highest dose often 57.9 µM), for inactives: top-dose activity change, negative = inhibition, most hits filed as inhibitors. 410,000 compounds, 1.2% hits; calls by dose curve; tested in HEK293T cells; also: read-out not given here; potency is read from the fitted curve at half-maximal effect; % is scaled to controls: 0 for no effect and ±100 for the full control effect; nearly all actives have a fitted effect of over 45% in size
Lassa entry inh – blocks Lassa virus binding to or entry into cells | Lassa virus pseudotype entry inhibition, cell reporter | Potency, µM (top dose mostly 37.9 µM), inactives show top-dose activity change, negative = inhibition, actives largely listed as inhibitors | 300,000 compounds, 1.2% hits | AID 540256; calls by dose curve; tested in HEK293 cells; also: potency is read from the fitted curve at half-maximal effect; % is scaled to controls: 0 for no effect and ±100 for the full control effect; nearly all actives have a fitted effect of over 50% in size
Cycloheximide cs – affects cycloheximide protein synthesis inhibition readout, counter-screen | cell reporter, cycloheximide protein synthesis inhibition counterscreen | max response, % | 300,000 compounds, 12% hits | AID 2314; in the data active = max response mostly above about 13%, no sharp cut-off; inactive = mostly below about 14%; also: read at 38.3 µM for the half of the compounds with a filed dose; 0% is about no effect
Shiga toxin inh – inhibitors of Shiga toxin in Vero cells. Vero cells, Shiga toxin protein synthesis inhibition reporter. inhibition, % at 38.7 µM. 290,000 compounds, 9.2% hits. AID 2315; in the data active = inhibition mostly above about 28%, no sharp cut-off; inactive = mostly below about 43%; also: 0% is about no effect
MARV entry inh – blocks Marburg virus binding to or entry into cells; Marburg virus pseudotyped entry inhibition, cell reporter; Potency, µM (doses to about 37.8 µM), for the others: at the top dose activity change, negative = inhibition, actives largely listed as inhibitors; 300,000 compounds, 1.8% hits; AID 540276; calls by dose curve; tested in HEK293 cells; also: potency is read from the fitted curve at half-maximal effect; % is scaled to controls: 0 for no effect and ±100 for the full control effect
Active calls of the source: *; ? = inconclusive; . = no result given; [ ] = dose if it differs, or a comment. The list is not random: actives were taken first. Their share in the collection is about 13%.

SMILES	HCV inhibitor	FMDV inh	Lassa entry inh	Cycloheximide cs	Shiga toxin inh	MARV entry inh
O=C1NC(c2ccccc2)(C(F)(F)F)C(=O)N1Cc1cccnc1 (stereo not given)	22%	?	7%	47*	96*	?
c1ccc2sc(-c3ccncc3)nc2c1	?	15%	26%[46.1 µM]	44*	51*	?
COc1ccccc1OC(C)C(=O)Nc1ccc2c(c1)OCCO2 (stereo not given)	18%	9%	0%[46.1 µM]	19*	25	11%[46.1 µM]
O=S1(=O)[C@H]2C[C@H](CO)O[C@@]2(CO)CN1Cc1ccc(-c2ccc(F)cc2)cc1	11µM*	-19%	.	.	.	.
COc1ccc(C)cc1N(C)C(=O)CCc1nc(-c2ccccc2F)no1	.	?	?	.	.	0%[46.1 µM]
O=C(C(c1ccccc1)c1ccccc1)N1CCCc2ccccc21	-17%	-7%	-20%	30*	119*	14µM*
CN1CCc2c(c3c(n2C)CCN(C)[C@@H]3c2cccnc2)[C@H]1c1cccnc1	6%	-2%	.	-1	-10	2%
CC(C)(C)NC(=O)C(c1ccc(O)cc1)N(C(=O)CCC(=O)Nc1ccccn1)c1ccc(F)cc1 (stereo not given)	-1%	-12%	.	-6	-12	?
CCC(C)C(=O)Nc1nc(C)c(-c2csc(Nc3ccccc3OC)n2)s1 (stereo not given)	?	-7%	.	-4	-14	.
CCCn1c(=O)c2sccc2n2c(CCCC(=O)Nc3ccc(C)c(F)c3)nnc12	.	-20%	-10%[46.1 µM]	.	.	.
Cc1ccc(C)c(S(=O)(=O)N2CCN(C(=O)CN3C(=O)C4CC=CCC4C3=O)CC2)c1 (stereo not given)	-16%	-15%	-9%	.	.	-1%
O=[N+]([O-])c1cc(S(=O)(=O)N2CCCC2)ccc1NCCc1ccccc1	15%	-23%	19%	-5	-13	8%
O=c1c2c(nc3c(-c4ccccc4)c[nH]n13)CCC2	?	.	-8%	-3	8	-15%
c1ccc(NC2=NCCN2CC2CCCCC2)cc1	-2%	-6%	.	.	.	.
CS(=O)(=O)N1N=C(c2ccccc2)CC1c1ccc2c(c1)OCO2 (stereo not given)	1%	0%	?	66*	99*	?
COc1ccc(-c2nc(NC(C)=O)sc2-c2ccccc2)cc1	10µM*	-6%	?	14	-2	-17%[46.1 µM]
Cc1ccc(CCNC(=O)c2c[nH]c3ccc(S(=O)(=O)Nc4ccc(C)cc4C)cc3c2=O)cc1	.	-18%	?	.	.	.
N#C/C(=C\C1CC=CCC1)c1nc2ccccc2[nH]1 (stereo not given)	?	?	?	27*	48	?
Oc1ccc2ccccc2c1CNc1ccc2ccccc2c1	?	2%	12%[46.1 µM]	.	.	?
O=c1c2ccccc2nc2sc3ccccc3n12	?	8%	16%	20*	97*	?
COc1ccc(OCC(=O)NNC(=S)NC(=O)C2CCCCC2)cc1	.	.	.	15	-13	.
CN(C)CCN(C(=O)c1ccc(S(=O)(=O)N2CCCC2)cc1)c1nc2ccc(Br)cc2s1	-29%	2%	28%[46.1 µM]	30*	57*	-47%[46.1 µM]
CCCCn1c(CN2CCN(c3ccc(F)cc3)CC2)nc2c1c(=O)n(C)c(=O)n2C	-4%	?	-1%	30*	79	-12%
COCc1nnc(NC(=O)CCC2CCCCC2)s1	?	17%	0%	-1	12	13%
COc1cc(-c2nnc(SCc3cc(=O)oc4cc(C)ccc34)o2)cc(OC)c1OC	?	20%	-12%	29*	63	-34%
SMILES	HCV inhibitor	FMDV inh	Lassa entry inh	Cycloheximide cs	Shiga toxin inh	MARV entry inh
O=C(NCCOc1ccccc1Cl)C(=O)c1c[nH]c2ccccc12	3%	12%	17%	12	34	18%
COc1ccc(CN2CCN(Cc3csc(C(C)=O)c3)CC2CCO)c(C)c1C (stereo not given)	?	?	5%[46.1 µM]	-1	-1	?
O=C(COc1ccccc1Cl)NCCc1ccc2c(c1)OCCO2	?	-14%	15%	42*	58*	?
CCCNC(=O)CS(=O)Cc1nc(-c2cccc(OC)c2)oc1C (stereo not given)	11%	-18%	.	1	1	.
O=C(N/N=C/c1ccc(OCc2ccccc2)cc1)c1ccco1	-11%	16%	-4%[46.1 µM]	36*	55*	?
C[N+](C)(CCOc1ccccc1)Cc1ccccc1	-27%	-29%	.	.	.	.
COc1ccccc1C(=O)NCC(=O)OCc1csc(-c2ccccc2)n1	-5%	17%	22%	12	-29	13%
